# Measurements reported in PubChem BioAssay (NCATS).
# Where “and” joins values, the source holds several entries; their conditions need not be identical. Equal values may be shown once. A number with no mark means an inactive call. Records with an inconclusive call do not appear. Calls of active or inactive are those of the source. Unless noted, the call rests on the fitted dose curve; in most records, active means well fitted curve in either direction with a large enough effect (not every such curve was filed as active); inconclusive means small, poorly fitted or top-dose-only effect, or another doubt; inactive means flat fitted curve, though single readings scatter.
# What was measured:
# [1] = target: Cytochrome P450 1A2 (Homo sapiens) (UniProt P05177); assay: p450-cyp1a2 (AID 410; calls by dose curve; further: potency means the concentration at half of the fitted maximal effect;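 on activity change, negative = inhibition: -100% = full effect of reference inhibitor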)
# Outline: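 20nM CYP1A2, 100uM Luciferin-ME (=Km), 100mM KPO4; cpd 10 min RT; +NADPH regen, 60 min RT; stop/detect 20 min; luminescence. Normalized to furafylline 57 uM = full inhibition.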
# [2] = NFAT Signaling Pathway (AID 444); settings: Jurkat NFAT-bla M1, carbachol, beta-lactamase ratio, 5 h; at 7.69 µM (top of the series) unless noted;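 further: carbachol stimulus at about its EC50 of 1 µM final; on the % scale 0 is the no-effect control and ±100 the full control effect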
# Outline: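 Jurkat cells carrying an NFAT-driven β-lactamase reporter and co-transfected muscarinic M1 receptor were treated with compound plus carbachol (1 uM final, an EC50 level) for 5 h at 37 °C. CCF4 loading followed for 1 h at RT; 460/530 nm ratio gave %activity.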
# [3] = Stat Signaling Pathway (AID 446); settings: ME-180 SIE beta-lactamase reporter, IL-6 stimulated, 5 h; at 7.69 µM (top of the series) unless noted;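 further: ME-180 cervical cancer cells given 40 pM IL-6 alongside compound; SIE-controlled beta-lactamase reporter measured as 460/530 nm FRET emission ratio; on the % scale 0 is the no-effect control and ±100 the full control effect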
# Outline: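 Normalization used AC90 stimulation (300 pM IL-6) and AC90 inhibition (125 nM pan-JAK inhibitor at 40 pM IL-6). The underlying signal is SIE-driven beta-lactamase in ME-180 cells after 5 h IL-6 exposure with compound.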
# [4] = target: Glucocorticoid receptor (Homo sapiens) (UniProt P04150); assay: GR-GFP Redistribution (AID 450;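 active means compounds whose dose series gives a full or clear partial fitted curve of increased nuclear translocation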; further: potency means the concentration at half of the fitted maximal effect); settings: U2OS GR-GFP nuclear translocation, laser cytometry, 2 h
# [5] = target: Glucocorticoid receptor (Homo sapiens) (UniProt P04150); assay: GR-EFC Redistribution (AID 451; calls by dose curve; further: potency means the concentration at half of the fitted maximal effect); settings: CHO-K1 GR-EFC translocation, beta-gal luminescence, 2 h
# Outline: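 CHO-K1 cells stably expressing nuclear-localized β-gal enzyme acceptor and GR fused C-terminally to the enzyme donor fragment; ligand-driven nuclear translocation restores β-gal by complementation. Compounds titrated up to 46 uM final, 2 h at 37 °C; luminescence read.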
# [6] = target: Mitogen-activated protein kinase 10 (Mus musculus) (UniProt Q61831); assay: JNK3 AlphaScreen Assay (AID 530);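 further: kinase came from lysate of stimulated human HepG2 cells; signal reports phosphorylation of biotinylated GST-cJun 1-79 at Ser73 with 10 µM ATP; on the % scale 0 is the no-effect control and ±100 the full control effect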
# Outline: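 Biotinylated GST-cJun(1-79) served as substrate for JNK3 in HepG2 lysates stimulated with IL-1beta and TNF-alpha. ATP was 10 uM final, pH 7.6. Ser73 phosphorylation was quantified by AlphaScreen (680 nm excitation).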
# [7] = target: 3',5'-cyclic-AMP phosphodiesterase 4B (Homo sapiens) (UniProt Q07343); assay: qHTS Assay for Inhibitors of PDE-IV (AID 607; active means well fitted activation curve with a large enough effect in the main read-out, with a control signal flat, not every such curve was filed as active; further: % of control where 0% means no effect)
# Outline: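 HEK293 ACTOne cells with CNG channel (1000/well), endogenous PDE4; membrane potential dye, compounds up to 22.9 uM final. Fluorescence Ex 535/Em 590; RO 20-1724 (100 uM final) as reference.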
# [8] = AP1 Signaling Pathway (AID 357); settings: ME-180 (cervical carcinoma) AP-1-bla reporter, EGF-induced, beta-lactamase ratio, 5 h; at 7.69 µM (top of the series) unless noted;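 further: ME-180 reporter cells stimulated with EGF at its EC50 level; on the % scale 0 is the no-effect control and ±100 the full control effect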
# Outline: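 First, ME-180 AP-1-bla cells were cultured overnight at 37 °C in low-serum Opti-MEM. Next, titrated compounds with EC50 EGF were incubated 5 hours. Finally, CCF4 was added for 2.5 hours and the 460/530 nm ratio recorded.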
# [9] = target: Cytochrome P450 3A4 (Homo sapiens) (UniProt P08684); assay: qHTS Assay for Inhibitors and Substrates of Cytochrome P450 3A4 (AID 884; active means well fitted inhibition curve with a large enough effect; further: potency means the concentration at half of the fitted maximal effect; nearly all actives have a fitted effect of over 50% in size)
# Outline: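 Luminescent readout of luciferin produced by CYP3A4 (20 nM) dealkylation of Luciferin-PPXE, 25 uM (its KM). NADPH-driven reaction ran 60 min at RT after 10 min compound preincubation; data scaled to 57 uM ketoconazole as 100% inhibition.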
# Sequence of Glucocorticoid receptor (Homo sapiens) (P04150 whole entry, looked up, the tested form may be a part): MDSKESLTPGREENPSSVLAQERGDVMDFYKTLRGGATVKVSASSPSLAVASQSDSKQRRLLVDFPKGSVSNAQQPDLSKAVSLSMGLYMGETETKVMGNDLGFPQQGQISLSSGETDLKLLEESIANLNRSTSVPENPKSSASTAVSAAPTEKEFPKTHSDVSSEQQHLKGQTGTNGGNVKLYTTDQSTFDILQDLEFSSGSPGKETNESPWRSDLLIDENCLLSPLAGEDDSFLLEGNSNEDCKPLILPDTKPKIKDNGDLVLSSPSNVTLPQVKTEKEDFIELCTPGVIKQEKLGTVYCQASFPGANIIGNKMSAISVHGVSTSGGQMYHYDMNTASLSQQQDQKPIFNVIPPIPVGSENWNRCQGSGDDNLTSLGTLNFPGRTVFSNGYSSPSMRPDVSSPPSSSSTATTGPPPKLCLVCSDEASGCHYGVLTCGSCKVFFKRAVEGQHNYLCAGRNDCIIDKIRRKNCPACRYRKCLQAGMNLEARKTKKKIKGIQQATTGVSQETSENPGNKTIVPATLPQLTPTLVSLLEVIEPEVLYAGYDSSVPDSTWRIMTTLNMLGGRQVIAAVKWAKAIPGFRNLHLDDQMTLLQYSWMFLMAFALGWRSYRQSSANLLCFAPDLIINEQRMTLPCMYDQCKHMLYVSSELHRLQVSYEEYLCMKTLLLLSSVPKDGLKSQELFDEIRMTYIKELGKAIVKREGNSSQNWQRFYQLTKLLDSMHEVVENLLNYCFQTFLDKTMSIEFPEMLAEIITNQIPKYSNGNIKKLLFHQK
# Sequence of 3',5'-cyclic-AMP phosphodiesterase 4B (Homo sapiens) (Q07343 whole entry, looked up): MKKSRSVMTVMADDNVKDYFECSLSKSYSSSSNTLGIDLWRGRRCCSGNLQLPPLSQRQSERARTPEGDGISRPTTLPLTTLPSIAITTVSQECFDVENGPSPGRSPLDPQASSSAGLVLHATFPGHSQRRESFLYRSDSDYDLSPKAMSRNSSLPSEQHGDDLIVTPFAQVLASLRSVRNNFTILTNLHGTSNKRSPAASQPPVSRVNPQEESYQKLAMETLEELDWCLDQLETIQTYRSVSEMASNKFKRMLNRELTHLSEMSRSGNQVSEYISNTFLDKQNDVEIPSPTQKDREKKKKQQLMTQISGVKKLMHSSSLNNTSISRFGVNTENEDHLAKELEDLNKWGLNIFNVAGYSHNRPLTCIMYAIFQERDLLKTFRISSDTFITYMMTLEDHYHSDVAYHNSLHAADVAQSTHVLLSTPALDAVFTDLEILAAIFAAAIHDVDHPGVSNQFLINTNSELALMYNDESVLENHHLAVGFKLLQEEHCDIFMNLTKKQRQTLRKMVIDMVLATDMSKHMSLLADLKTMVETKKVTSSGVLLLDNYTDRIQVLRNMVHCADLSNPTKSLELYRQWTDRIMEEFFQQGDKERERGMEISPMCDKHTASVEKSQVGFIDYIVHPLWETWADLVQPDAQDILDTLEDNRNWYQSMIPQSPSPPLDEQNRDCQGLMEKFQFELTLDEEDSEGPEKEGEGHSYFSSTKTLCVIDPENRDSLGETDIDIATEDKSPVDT
# Sequence of Cytochrome P450 1A2 (Homo sapiens) (P05177 whole entry, looked up): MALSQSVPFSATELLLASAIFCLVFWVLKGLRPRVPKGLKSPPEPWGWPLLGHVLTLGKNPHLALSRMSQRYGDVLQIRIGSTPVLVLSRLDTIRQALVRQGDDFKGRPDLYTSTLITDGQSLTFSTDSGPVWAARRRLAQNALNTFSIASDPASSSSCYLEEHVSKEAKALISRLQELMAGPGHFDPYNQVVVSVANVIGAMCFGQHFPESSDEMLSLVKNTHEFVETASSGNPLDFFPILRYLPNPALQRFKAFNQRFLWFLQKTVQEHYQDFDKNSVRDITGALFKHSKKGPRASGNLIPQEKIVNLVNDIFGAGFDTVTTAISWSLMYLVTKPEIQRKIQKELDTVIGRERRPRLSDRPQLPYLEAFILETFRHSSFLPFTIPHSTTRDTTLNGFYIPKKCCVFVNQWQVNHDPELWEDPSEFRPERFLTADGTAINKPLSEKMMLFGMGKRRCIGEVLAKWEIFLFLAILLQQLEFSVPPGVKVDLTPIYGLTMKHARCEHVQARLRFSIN
# Sequence of Cytochrome P450 3A4 (Homo sapiens) (P08684 whole entry, looked up): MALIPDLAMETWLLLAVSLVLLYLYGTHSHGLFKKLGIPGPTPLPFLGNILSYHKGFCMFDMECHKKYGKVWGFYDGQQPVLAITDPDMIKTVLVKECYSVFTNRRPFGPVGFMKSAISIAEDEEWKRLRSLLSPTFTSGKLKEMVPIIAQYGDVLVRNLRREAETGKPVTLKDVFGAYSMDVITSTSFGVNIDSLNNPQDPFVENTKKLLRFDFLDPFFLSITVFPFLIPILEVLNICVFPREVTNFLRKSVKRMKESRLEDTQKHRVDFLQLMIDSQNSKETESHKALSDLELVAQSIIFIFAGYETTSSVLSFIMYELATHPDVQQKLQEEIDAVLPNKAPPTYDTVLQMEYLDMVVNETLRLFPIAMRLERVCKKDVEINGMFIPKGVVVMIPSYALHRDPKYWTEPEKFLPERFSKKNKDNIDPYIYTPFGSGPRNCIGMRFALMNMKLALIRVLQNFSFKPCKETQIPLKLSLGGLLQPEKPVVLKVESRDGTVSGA
Structure (SMILES),Potency [1],"activity change, negative = inhibition [2]","activity, negative = inhibition [3]",Potency [4],Potency [5],"activity change, negative = inhibition [6]",outcome [7],"activity change, negative = inhibition [8]",Potency [6],Potency [9]
O=C(O)[C@@H]1[C@H](C(=O)O)[C@]2(Cl)C(Cl)=C(Cl)[C@@]1(Cl)C2(Cl)Cl,inactive,11.1%,3.47%,> 46 µM,> 9.22 µM,0.126% [at 11.4 µM],inactive,,,
O=C1C[C@@H]2OCC=C3CN4CC[C@]56c7ccccc7N1[C@@H]5[C@@H]2[C@H]3C[C@H]46 (tested in a mixture with another compound),,,,,,1.78% [at 11.4 µM],inactive,5.95%,,
CC(C)CNCCc1ccccn1,,10.3%,0.662%,> 46 µM,> 9.22 µM,2.37% [at 11.4 µM],inactive,11.4%,,
CS(=O)(=O)O[C@H]1CN2CCC1CC2,inactive,-10.5%,-2.65%,> 46 µM,> 9.22 µM,2.61% [at 11.4 µM],inactive,,,
C[C@@]12CC[C@H]3[C@@H](CC=C4C[C@H](OS(=O)(=O)O)CC[C@]43C)[C@H]1CCC2=O,inactive,-0.252% [at 38 µM],-15.3% [at 38 µM],> 46 µM,> 46 µM,,inactive,-6.95% [at 38 µM],inactive,
CC(C)[C@@]1(NC(=O)[C@H]2C[C@H]3c4cccc5[nH]cc(c45)C[C@@H]3N(C)C2)O[C@]2(O)[C@H]3CCCN3C(=O)[C@H](Cc3ccccc3)N2C1=O,inactive,1.76% [at 38 µM],-34.2% [at 38 µM],> 46 µM,> 46 µM,,inactive,-10% [at 38 µM],inactive,
COc1ccc2c3c1O[C@@H]1C(=O)CC[C@@]4(O)[C@@H](C2)N(CC2CC2)CC[C@]314,inactive,-9.4% [at 38 µM],4.82% [at 38 µM],> 46 µM,> 46 µM,,inactive,-5.48% [at 38 µM],inactive,
C[C@]12CC[C@H](O)C[C@@H]1CC[C@H]1[C@H]2CC[C@]2(C)[C@H](C(=O)CO)CC[C@@H]12,25.1 µM (active),0.826% [at 38 µM],11.8% [at 38 µM],> 46 µM,> 46 µM,,inactive,0.537% [at 38 µM],,
N[C@H](CCl)C(=O)O,inactive,14.9% [at 38 µM],-9.55% [at 38 µM],> 46 µM,> 46 µM,,inactive,0.76% [at 38 µM],inactive,
O=C(Nc1cc[c]([Sb](=[O])([OH])[OH])cc1)c1ccccc1,5.01 µM (active),23.1%,-1.59%,> 46 µM,> 9.22 µM,-0.0598% [at 11.4 µM],inactive,-1.71%,,
C[N+]1(C)C2CC(OC(=O)C(CO)c3ccccc3)CC1[C@@H]1O[C@H]21 (stereo not given in full),inactive,-56.8% [at 38 µM] (active),5.12% [at 38 µM] and -2.5% [at 38 µM],> 46 µM,> 46 µM,,,-8.85% [at 38 µM] and -6.94% [at 38 µM],inactive,
COc1ccc2c(c1O)-c1cccc3c1[C@H](C2)N(C)CC3,3.98 µM (active),-9.88% [at 38 µM],28.1% [at 38 µM],> 46 µM,> 46 µM,,inactive,-2.14% [at 38 µM],inactive,
Oc1ccc2c3c1O[C@@H]1c4[nH]c5c(c4C[C@@]4(O)[C@@H](C2)N(CC2CC2)CC[C@]314)C[C@]1(O)[C@@H]2Cc3ccc(O)c4c3[C@@]1(CCN2CC1CC1)[C@H]5O4,inactive,-8.04% [at 38 µM],-12.2% [at 38 µM],> 46 µM,> 46 µM,,inactive,-1.65% [at 38 µM],,
COc1cc([C@@H](O)CN)ccc1O,inactive,6.77% [at 38 µM],3.87% [at 38 µM],> 46 µM,> 46 µM,,inactive,-3.13% [at 38 µM],inactive,
C[N+]1(C)CCc2cc3c(cc2[C@@H]1[C@@H]1OC(=O)c2c1ccc1c2OCO1)OCO3,inactive,-11.8% [at 38 µM],13.3% [at 38 µM],> 46 µM,> 46 µM,,inactive,-3.72% [at 38 µM],,
CO[C@@H]1CC=C2CCN3CCC4=C(CC(=O)OC4)[C@]23C1,inactive,-0.774% [at 38 µM],-4.68% [at 38 µM],> 46 µM,> 46 µM,,inactive,6.22% [at 38 µM],inactive,
C[C@]12CC[C@H](O)CC1=CC[C@@H]1[C@H]2CC[C@]2(C)C(=O)CC[C@H]12,inactive,2.55% [at 38 µM],3.87% [at 38 µM],> 46 µM,> 46 µM,,inactive,1.1% [at 38 µM],,
C[C@@]12CC[C@H]3[C@@H](CC[C@@H]4C[C@H](O)CC[C@]43C)[C@H]1CC[C@H]2O,15.8 µM (active),6.96% [at 38 µM],24.5% [at 38 µM],> 46 µM,> 46 µM,,inactive,-12.3% [at 38 µM],inactive,
CCn1cnc2c(Nc3cccc(Cl)c3)nc(N[C@@H]3CCCC[C@H]3N)nc21,15.8 µM (active),-119% [at 38 µM] (active),-30.2% [at 38 µM] (active),> 46 µM,> 46 µM,,inactive,-111% [at 38 µM] (active),inactive,
CC(C)C[C@H](NP(=O)(O)O[C@@H]1O[C@@H](C)[C@@H](O)[C@@H](O)[C@H]1O)C(=O)N[C@@H](Cc1c[nH]c2ccccc12)C(=O)O,inactive,9.26% [at 38 µM],14.9% [at 38 µM],> 46 µM,> 46 µM,,inactive,5.95% [at 38 µM],inactive,
CC(C)[C@@]1(NC(=O)[C@@H]2C=C3c4cccc5[nH]cc(c45)C[C@@H]3N(C)C2)O[C@]2(O)[C@H]3CCCN3C(=O)[C@H](Cc3ccccc3)N2C1=O,10 µM (active),4.28% [at 38 µM],8.76% [at 38 µM],> 46 µM,> 46 µM,,inactive,-14% [at 38 µM],inactive,
C=CCN1CC[C@]23c4c5ccc(O)c4O[C@@H]2/C(=N/NC(=O)c2ccccc2)CC[C@@]3(O)[C@H]1C5,inactive,-2.19% [at 38 µM],-23.6% [at 38 µM],> 46 µM,> 46 µM,,inactive,-2.73% [at 38 µM],inactive,
C[C@@H]1Cc2cc3c(cc2C(c2ccc(N)cc2)=NN1)OCO3,5.01 µM (active),-10.6% [at 38 µM],13.7% [at 38 µM],> 46 µM,> 46 µM,,inactive,-10.9% [at 38 µM],,2.51 µM (active)
CC(=O)c1c(O)c(C)c(O)c(Cc2c(O)c3c(c(C(=O)/C=C\c4ccccc4)c2O)OC(C)(C)C=C3)c1O,12.6 µM (active) and 31.6 µM (active),,-35.6% [at 38 µM],> 46 µM,> 46 µM,,inactive,-26.6% [at 38 µM],inactive,6.31 µM (active)
O=C(O)[C@H]1[C@H](C(=O)O)[C@H]2CC[C@@H]1O2,inactive,-8.52% [at 38 µM],-14.7% [at 38 µM],> 46 µM,> 46 µM,,inactive,-9.16% [at 38 µM],inactive,
COc1cc(C[C@H](C)N)c(OC)cc1I,6.31 µM (active) and 12.6 µM (active),-22.6% [at 38 µM] and -16.3% [at 38 µM],-6.07% [at 38 µM],> 46 µM,> 46 µM,,inactive,8.22% [at 38 µM] and 4.79% [at 38 µM],inactive,
NC[C@H](O)c1cc(O)c(O)cc1F,inactive,4.54% [at 38 µM],10.9% [at 38 µM],> 46 µM,> 46 µM,,inactive,-2.42% [at 38 µM],,
CC(=O)[C@@H]1CC[C@H]2[C@H]3CC[C@H]4C[C@@H](O)CC[C@]4(C)[C@@H]3CC[C@]12C,10 µM (active),-10.3% [at 38 µM],-25.9% [at 38 µM],> 46 µM,> 46 µM,,inactive,11.2% [at 38 µM],inactive,
